# Test results published in PubChem BioAssay (NCATS).
# “And” between values parts separate entries of the source, which are not always exact repeats. Equal entries are not always repeated. Results filed as inconclusive are left out. A call without a number means that no potency is given here. A number with no mark means an inactive call. The source made the active and inactive calls. Calls follow the shape of the dose curve; as a rule, active = well fitted curve in the direction sought with a large enough effect; inconclusive = small, poorly fitted or top-dose-only effect, or another doubt; inactive = no such curve, though single readings can be large; an effect the other way counts as inactive or inconclusive.
# Experiments:
# MKL-2 = test: qHTS assay to identify novel small-molecules to repurpose for Merkel cell carcinoma treatment (AID 1296009); conditions: MCC and control cell lines, CellTiter-Glo viability, 72 h; series mostly up to 46 µM; also: nearly all actives have a fitted effect of over 60% in size; also: potency is read from the fitted curve at half-maximal effect
# How it was run: (§1)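 Dose-response viability screen; 72 hr exposure at 37 degree celsius; CellTiter-Glo added, 10 min room temperature, luminescence read; RLUs scaled between no-cell and DMSO wells.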
# NIH3T3 = test: as above; conditions: MCC and control cell lines, CellTiter-Glo viability, 72 h; at 44.8 µM (top of the series) unless noted
# How it was run: as §1
# UISO = test: as above; conditions: MCC and control cell lines, CellTiter-Glo viability, 72 h; series mostly up to 46 µM
# How it was run: as §1
# C33A = test: Primary qHTS to identify gynecologic anti-cancer compounds using libraries of approved drugs and bioactive compounds (AID 1345084); conditions: Gynecologic cancer cell panel viability, ATPlite luminescence, 48 h; series mostly up to 57.5 µM; also: nearly all actives have a fitted effect of over 55% in size
# How it was run: (§2)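 48 h compound exposure at 37 C, 5% CO2; five-point qHTS. ATPlite luminescence readout of cell ATP.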
# CAOV3 = test: as above; conditions: Gynecologic cancer cell panel viability, ATPlite luminescence, 48 h; series mostly up to 57.5 µM
# How it was run: as §2
# CASKI = test: as above; conditions: Gynecologic cancer cell panel viability, ATPlite luminescence, 48 h; series mostly up to 57.5 µM
# How it was run: as §2
# Es-2 = test: as above; conditions: Gynecologic cancer cell panel viability, ATPlite luminescence, 48 h; series mostly up to 57.5 µM
# How it was run: as §2
# HeLa = test: as above; conditions: Gynecologic cancer cell panel viability, ATPlite luminescence, 48 h; series mostly up to 57.5 µM
# How it was run: as §2
# Hek293T = test: as above; conditions: Gynecologic cancer cell panel viability, ATPlite luminescence, 48 h, control line for the selectivity index; series mostly up to 57.5 µM
# How it was run: as §2
# JEG-3 = test: as above; conditions: Gynecologic cancer cell panel viability, ATPlite luminescence, 48 h; series mostly up to 57.5 µM
# How it was run: as §2
# OV90 = test: as above; conditions: Gynecologic cancer cell panel viability, ATPlite luminescence, 48 h; series mostly up to 57.5 µM
# How it was run: as §2
# PA-1 = test: as above; conditions: Gynecologic cancer cell panel viability, ATPlite luminescence, 48 h; series mostly up to 57.5 µM
# How it was run: as §2
# SKOV3 = test: as above; conditions: Gynecologic cancer cell panel viability, ATPlite luminescence, 48 h; series mostly up to 57.5 µM
# How it was run: as §2
# Tov-21-G = test: as above; conditions: Gynecologic cancer cell panel viability, ATPlite luminescence, 48 h; series mostly up to 57.5 µM
# How it was run: as §2
# Tov112D = test: as above; conditions: Gynecologic cancer cell panel viability, ATPlite luminescence, 48 h; series mostly up to 57.5 µM
# How it was run: as §2
# [1] = Drug repurposing screens with cells derived from glioblastoma tumor samples (AID 1345199); conditions: GBM patient neurospheres viability, ATP luminescence, 48 h; also: nearly all actives have a fitted effect of over 40% in size; also: potency is read from the fitted curve at half-maximal effect
# How it was run: (§3)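 Primary testing used CD133+ neurospheres from four GBM patients, seven concentrations, 48 h exposure and ATP-based viability; confirmation added three slower-growing patient lines.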
# WaGa = test: qHTS assay to identify novel small-molecules to repurpose for Merkel cell carcinoma treatment (AID 1296009); conditions: MCC and control cell lines, CellTiter-Glo viability, 72 h; series mostly up to 46 µM; also: nearly all actives have a fitted effect of over 60% in size; also: potency is read from the fitted curve at half-maximal effect
# How it was run: as §1
# astro = test: Drug repurposing screens with cells derived from glioblastoma tumor samples (AID 1345199); conditions: viability, ATP luminescence, 48 h; series mostly up to 45.9 µM; also: nearly all actives have a fitted effect of over 40% in size; also: potency is read from the fitted curve at half-maximal effect
# How it was run: as §3
# [2] = at 45.9 µM (top of the series), tumour line B
# [3] = at 45.9 µM (top of the series), tumour line D
# [4] = at 46.1 µM (top of the series), tumour line C
# [5] = at 20 µM (top of the series), tumour line C
# [6] = at 21.2 µM (top of the series), tumour line B
# [7] = at 21.2 µM (top of the series), tumour line D
# [8] = at 46 µM (top of the series), tumour line A
# [9] = at 21.3 µM (top of the series), tumour line A
compound,measurement,setting,value
Cc1ccc(C(=O)C(C)CN2CCCCC2)cc1 (stereo unspecified),Potency,MKL-2,10.6 µM (active)
same,outcome,NIH3T3,inactive
same,Potency,UISO,inactive
same,Potency,C33A,inactive
same,Potency,CAOV3,inactive
same,Potency,CASKI,inactive
same,Potency,Es-2,inactive
same,Potency,HeLa,inactive
same,Potency,Hek293T,inactive
same,Potency,JEG-3,inactive
same,Potency,OV90,inactive
same,Potency,PA-1,inactive
same,Potency,SKOV3,inactive
same,Potency,Tov-21-G,inactive
same,Potency,Tov112D,inactive
same,"activity, negative = cell killing",[1]; [2],-5.6% and -9.58%
same,"activity, negative = cell killing",[1]; [3],-3.01% and -24.6%
same,"activity, negative = cell killing",[1]; [4],4.06% and 1.53%
CCCCCC=CCC=CCCCCCCCC(=O)OCC,Potency,MKL-2,15 µM (active)
same,outcome,NIH3T3,inactive
same,Potency,UISO,inactive
same,Potency,C33A,inactive
same,Potency,CAOV3,inactive
same,Potency,CASKI,inactive
same,Potency,Es-2,inactive
same,Potency,HeLa,inactive
same,Potency,Hek293T,inactive
same,Potency,JEG-3,inactive
same,Potency,OV90,inactive
same,Potency,PA-1,inactive
same,Potency,SKOV3,inactive
same,Potency,Tov-21-G,inactive
same,Potency,Tov112D,inactive
same,"activity, negative = cell killing",[1]; [2],-5.69%
same,"activity, negative = cell killing",[1]; [3],-29.1%
same,"activity, negative = cell killing",[1]; [4],-8.48%
O=C1c2ccccc2C(=O)C1c1ccccc1,Potency,MKL-2,inactive
same,outcome,NIH3T3,inactive
same,Potency,UISO,inactive
same,Potency,WaGa,inactive
same,Potency,C33A,inactive
same,Potency,CAOV3,inactive
same,Potency,CASKI,inactive
same,Potency,Es-2,inactive
same,Potency,HeLa,inactive
same,Potency,Hek293T,inactive
same,Potency,JEG-3,inactive
same,Potency,OV90,inactive
same,Potency,PA-1,inactive
same,Potency,Tov-21-G,inactive
same,Potency,Tov112D,inactive
same,"activity, negative = cell killing",[1]; [5],22.2%
same,"activity, negative = cell killing",[1]; [6],-2.67%
same,"activity, negative = cell killing",[1]; [7],-10.9%
COc1ccc(C2C(=O)c3ccccc3C2=O)cc1,Potency,MKL-2,inactive
same,outcome,NIH3T3,inactive
same,Potency,UISO,inactive
same,Potency,WaGa,inactive
same,Potency,C33A,inactive
same,Potency,CAOV3,inactive
same,Potency,CASKI,inactive
same,Potency,Es-2,inactive
same,Potency,HeLa,inactive
same,Potency,Hek293T,inactive
same,Potency,JEG-3,inactive
same,Potency,OV90,inactive
same,Potency,PA-1,inactive
same,Potency,SKOV3,inactive
same,Potency,Tov-21-G,inactive
same,Potency,Tov112D,inactive
same,"activity, negative = cell killing",[1]; [2],-10.6%
same,"activity, negative = cell killing",[1]; [3],-14.2%
same,"activity, negative = cell killing",[1]; [4],-5.24%
same,Potency,astro,inactive
N[C@@H](CCC(=O)N[C@@H](CS)C(=O)NCC(=O)O)C(=O)O,Potency,MKL-2,inactive
same,outcome,NIH3T3,inactive [at 17.4 µM]
same,Potency,UISO,inactive
same,Potency,WaGa,inactive
same,Potency,C33A,inactive
same,Potency,CAOV3,inactive
same,Potency,CASKI,inactive
same,Potency,Es-2,inactive
same,Potency,HeLa,inactive
same,Potency,Hek293T,inactive
same,Potency,JEG-3,inactive
same,Potency,OV90,inactive
same,Potency,PA-1,inactive
same,Potency,SKOV3,inactive
same,Potency,Tov-21-G,inactive
same,Potency,Tov112D,inactive
same,"activity, negative = cell killing",[1]; [2],-10.5%
same,"activity, negative = cell killing",[1]; [3],-6.47%
same,"activity, negative = cell killing",[1]; [8],-29.7%
same,"activity, negative = cell killing",[1]; [4],10.6%
same,Potency,astro,inactive
Cc1c(N(C)CS(=O)(=O)O)c(=O)n(-c2ccccc2)n1C,Potency,MKL-2,inactive
same,outcome,NIH3T3,inactive
same,Potency,UISO,inactive
same,Potency,WaGa,inactive
same,Potency,C33A,inactive
same,Potency,CAOV3,inactive
same,Potency,CASKI,inactive
same,Potency,Es-2,inactive
same,Potency,JEG-3,inactive
same,Potency,OV90,inactive
same,Potency,SKOV3,inactive
same,"activity, negative = cell killing",[1]; [5],-2.96%
same,"activity, negative = cell killing",[1]; [6],-9.28%
same,"activity, negative = cell killing",[1]; [7],-9.47%
same,"activity, negative = cell killing",[1]; [9],-23.9%
O=c1ccc2ccccc2o1,Potency,MKL-2,inactive
same,outcome,NIH3T3,inactive
same,Potency,UISO,inactive
same,Potency,WaGa,inactive
same,Potency,C33A,inactive
same,Potency,CAOV3,inactive
same,Potency,CASKI,inactive
same,Potency,Es-2,inactive
same,Potency,HeLa,inactive
same,Potency,Hek293T,inactive
same,Potency,JEG-3,inactive
same,Potency,OV90,inactive
same,Potency,PA-1,inactive
same,Potency,SKOV3,inactive
same,Potency,Tov-21-G,inactive
same,Potency,Tov112D,inactive
same,"activity, negative = cell killing",[1]; [2],-10.7%
same,"activity, negative = cell killing",[1]; [3],-11.2%
same,"activity, negative = cell killing",[1]; [8],-35.1%
same,"activity, negative = cell killing",[1]; [4],13.9%
Cc1nc2n(c(=O)c1CCN1CCC(c3noc4cc(F)ccc34)CC1)CCC[C@H]2O,Potency,MKL-2,inactive
same,outcome,NIH3T3,inactive [at 17.4 µM]
same,Potency,UISO,inactive
same,Potency,WaGa,inactive
same,Potency,C33A,inactive
same,Potency,CAOV3,inactive
same,Potency,CASKI,inactive
same,Potency,Es-2,inactive
same,Potency,HeLa,inactive
same,Potency,Hek293T,inactive
same,Potency,JEG-3,inactive
same,Potency,OV90,inactive
same,Potency,PA-1,inactive
same,Potency,SKOV3,inactive
same,Potency,Tov-21-G,inactive
same,Potency,Tov112D,inactive
same,"activity, negative = cell killing",[1]; [2],-11%
same,"activity, negative = cell killing",[1]; [3],-35.1%
same,"activity, negative = cell killing",[1]; [4],-8.74%
same,Potency,[1]; tumour line A,15.8 µM (active)
CC(Cc1cccc(C(F)(F)F)c1)NCCOC(=O)c1ccccc1 (stereo unspecified),Potency,MKL-2,inactive
same,outcome,NIH3T3,inactive
same,Potency,UISO,inactive
same,Potency,WaGa,inactive
same,Potency,C33A,inactive
same,Potency,CASKI,inactive
same,Potency,Es-2,inactive
same,Potency,HeLa,inactive
same,Potency,Hek293T,inactive
same,Potency,JEG-3,inactive
same,Potency,OV90,inactive
same,Potency,PA-1,inactive
same,Potency,SKOV3,inactive
same,Potency,Tov-21-G,inactive
same,Potency,Tov112D,inactive
same,Potency,astro,inactive
NC(=O)C(=O)N/N=C/c1ccc([N+](=O)[O-])o1,Potency,MKL-2,7.5 µM (active)
same,Potency,UISO,29.9 µM (active)
same,Potency,WaGa,15 µM (active)
same,Potency,C33A,inactive
same,Potency,CAOV3,inactive
same,Potency,CASKI,inactive
same,Potency,Es-2,inactive
same,Potency,HeLa,inactive
same,Potency,Hek293T,inactive
same,Potency,JEG-3,inactive
same,Potency,OV90,inactive
same,Potency,PA-1,inactive
same,Potency,SKOV3,inactive
same,Potency,Tov-21-G,inactive
same,Potency,Tov112D,inactive
same,"activity, negative = cell killing",[1]; [4],10.3%
same,Potency,[1]; tumour line A,35.5 µM (active)
CCN(CC)C(=O)N1CCN(C)CC1,Potency,MKL-2,inactive
same,Potency,UISO,inactive
same,Potency,WaGa,inactive
same,Potency,C33A,inactive
same,Potency,CAOV3,inactive
same,Potency,CASKI,inactive
same,Potency,Es-2,inactive
same,Potency,HeLa,inactive
same,Potency,Hek293T,inactive
same,Potency,JEG-3,inactive
same,Potency,OV90,inactive
same,Potency,PA-1,inactive
same,Potency,SKOV3,inactive
same,Potency,Tov-21-G,inactive
same,Potency,Tov112D,inactive
same,"activity, negative = cell killing",[1]; [6],-9.76%
same,"activity, negative = cell killing",[1]; [7],-28.5%
same,"activity, negative = cell killing",[1]; [9],-8.09%
